Here are results for 9 molecules from PubChem BioAssay (NCI).

Compounds without any hit were thinned out: in the full panel of roughly 83,000, 20% have a hit.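 Negative percent growth values reflect cell death: -40 means 40% of the cells present at the start died, and -100 means all died.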 Unmarked numbers belong to inactive results. The source made the active and inactive calls. Rule for the calls: active = growth percent below 10; inactive = the rest.

Test systems include SR leukemia; RPMI-8226 leukemia; OVCAR-8 ovarian; OVCAR-5 ovarian; OVCAR-4 ovarian; SK-OV-3 ovarian; IGROV1 ovarian; HS 578T breast; NCI/ADR-RES ovarian; T-47D breast; BT-549 breast; MDA-MB-435 melanoma; SW-620 colon; MCF7 breast; HCT-116 colon; HCC-2998 colon; KM12 colon.
Assay in all cases: NCI-60 one-dose screen, 48 h (100 = growth as untreated, 0 = no growth, -100 = all killed)
What all share (details): 10 µM unless noted

With `O=C(c1ccc(O)cc1)[C@@H]1[C@@H]2CCCN2[C@@]2(C(=O)N(C(=O)c3ccc(F)cc3)c3ccccc32)[C@H]1c1ccc(F)cc1`, the growth in the test on SR leukemia is 60.8%; in the test on RPMI-8226 leukemia, 75.6%; with OVCAR-8 ovarian, 93.2%; with OVCAR-5 ovarian, 111%; in the test with OVCAR-4 ovarian, 91.1%; in the test on SK-OV-3 ovarian, 104%. Also, the growth with IGROV1 ovarian is 63.1%; with HS 578T breast, 105%; with NCI/ADR-RES ovarian, 98.8%; in the test on T-47D breast it was 89%; in the test on BT-549 breast, 98.5%; in the test on MDA-MB-435 melanoma, 88.1%. Besides, the growth in the test with SW-620 colon is 113%; in the test with MCF7 breast, 86.3%; in the test on HCT-116 colon, 91.4%; with HCC-2998 colon, 108%; in the test with KM12 colon it was 100%.

`CCN1C(=O)N(CC)C2SC(N/N=C/c3ccccc3F)=NC21` (stereo not drawn): the growth in the test with SR leukemia was 18.7%; in the test on RPMI-8226 leukemia, 20.3%; with OVCAR-8 ovarian, 3.86% (active); in the test on OVCAR-5 ovarian, 47.5%; in the test on OVCAR-4 ovarian, 68.4%; in the test on SK-OV-3 ovarian it was 30.4%. In addition, the growth with IGROV1 ovarian is 28.3%; in the test on HS 578T breast it was 11.9%; in the test on NCI/ADR-RES ovarian it was 5.59% (active); in the test with T-47D breast, 61.9%; in the test with BT-549 breast it was -20.1% (active); with MDA-MB-435 melanoma it was -53.5% (active). In addition, the growth in the test on SW-620 colon is 19%; with MCF7 breast, 16.2%; with HCT-116 colon it was 13.6%; in the test on HCC-2998 colon, 17.1%; in the test with KM12 colon it was 11.8%.

On to `COc1ccc(C(=O)n2cc(C=O)c3ccccc32)cc1`, for which the growth in the test on SR leukemia was 65.5%; with RPMI-8226 leukemia it was 98.2%; with OVCAR-8 ovarian, 96.4%; in the test on OVCAR-5 ovarian, 102%; with OVCAR-4 ovarian, 111%; in the test on SK-OV-3 ovarian it was 133%. For the same molecule, the growth with IGROV1 ovarian was 93.4%; in the test on HS 578T breast, 101%; in the test on NCI/ADR-RES ovarian it was 94.7%; in the test on T-47D breast, 106%; in the test on BT-549 breast, 100%; with MDA-MB-435 melanoma, 88.8%. Besides, the growth in the test with SW-620 colon was 90%; in the test with MCF7 breast, 82.1%; in the test with HCT-116 colon, 91.3%; in the test on HCC-2998 colon, 104%; with KM12 colon, 102%.

Turning to `COc1ccc(Cn2cc3c(c2-c2ccccc2)CCCc2cnoc2-3)cc1[N+](=O)[O-]`, the growth in the test with SR leukemia was 32.6%; in the test on RPMI-8226 leukemia, 59%; in the test with OVCAR-8 ovarian it was 80.2%; in the test on OVCAR-5 ovarian it was 93.4%; in the test on OVCAR-4 ovarian it was 68.8%; with SK-OV-3 ovarian it was 74.8%. The growth with IGROV1 ovarian was 64%; in the test on HS 578T breast, 64.3%; in the test with NCI/ADR-RES ovarian, 42.5%; in the test on T-47D breast it was 67.7%; in the test with BT-549 breast, 81%; in the test on MDA-MB-435 melanoma, 1.77% (active). Moreover, the growth in the test on SW-620 colon is 41.3%; in the test on MCF7 breast it was 34.4%; with HCT-116 colon, 46.9%; with HCC-2998 colon it was 85.7%; in the test on KM12 colon, 49.4%.

For `COc1ccc(-c2ccnc3c(C#N)c(Nc4ccccc4)nn23)cc1OC`, the growth in the test with SR leukemia was 73.8%; in the test on RPMI-8226 leukemia it was 78.3%; in the test with OVCAR-8 ovarian, 85.2%; in the test with OVCAR-5 ovarian, 83.2%; in the test with OVCAR-4 ovarian, 103%; in the test on SK-OV-3 ovarian it was 100%. Also, the growth in the test with IGROV1 ovarian is 96.1%; in the test on HS 578T breast it was 84%; in the test on NCI/ADR-RES ovarian, 85.5%; with T-47D breast, 80.5%; with BT-549 breast it was 86.1%; with MDA-MB-435 melanoma, 103%. The growth is 90% in the test on SW-620 colon; 90.2% in the test on MCF7 breast; 87.5% in the test with HCT-116 colon; 99.1% with HCC-2998 colon; 96.6% with KM12 colon.

For the molecule `Cc1cccc(NC(c2cc3cccc4ccc5cccc2c5c43)c2nnnn2C(C)(C)C)c1C` (stereo not drawn), the growth with SR leukemia was 86.3%; with RPMI-8226 leukemia, 86.9%; in the test on OVCAR-8 ovarian, 92.8%; in the test on OVCAR-5 ovarian, 87%; with OVCAR-4 ovarian, 85.2%; with SK-OV-3 ovarian, 77.4%. The growth in the test with IGROV1 ovarian was 73.6%; in the test on HS 578T breast, 88%; with NCI/ADR-RES ovarian it was 89.4%; with T-47D breast, 68.4%; with BT-549 breast, 99.2%; in the test on MDA-MB-435 melanoma it was 93%. Also, the growth in the test with SW-620 colon is 93.7%; in the test with MCF7 breast, 66.9%; with HCT-116 colon, 70.5%; in the test on HCC-2998 colon it was 99.6%; with KM12 colon, 95.8%.

Take `CCC(CC)n1c(=O)c(SC2=NC3C(NN2)N(CC)C(=O)N3CC)c(C(=O)O)c2ccccc21` (stereo not drawn): the growth with SR leukemia is 14.4%; with RPMI-8226 leukemia, 14.4%; with OVCAR-8 ovarian it was 8.01% (active); with OVCAR-5 ovarian, 37.3%; in the test with OVCAR-4 ovarian, 65%; with SK-OV-3 ovarian, 40.6%. In addition, the growth in the test with IGROV1 ovarian is 32.6%; with HS 578T breast, 19.3%; with NCI/ADR-RES ovarian, 20.4%; in the test on T-47D breast, 68.4%; in the test with BT-549 breast, -21.6% (active); in the test with MDA-MB-435 melanoma, 0.0073% (active). Moreover, the growth is 21.7% with SW-620 colon; 17.4% with MCF7 breast; 6.91% (active) with HCT-116 colon; 24% with HCC-2998 colon; 20.7% with KM12 colon.

`CS(=O)(=O)c1ccc2c(c1)c1c(n2Cc2ccc(Cl)cc2)CCCC1`: the growth in the test with SR leukemia was 41.2%; in the test with RPMI-8226 leukemia, 55.8%; in the test with OVCAR-8 ovarian it was 72.7%; in the test on OVCAR-5 ovarian, 88.1%; with OVCAR-4 ovarian it was 75.1%; with SK-OV-3 ovarian, 97.5%. Also, the growth in the test with IGROV1 ovarian is 64%; with HS 578T breast it was 85.4%; with NCI/ADR-RES ovarian it was 48.4%; in the test with T-47D breast, 51.9%; in the test on BT-549 breast, 89%; in the test with MDA-MB-435 melanoma, 31.1%. The growth with SW-620 colon was 74.1%; in the test on MCF7 breast, 72.6%; in the test with HCT-116 colon, 61.9%; with HCC-2998 colon it was 85.5%; in the test with KM12 colon, 66.6%.

Regarding `O=C(Nc1cc(Cl)cc(Cl)c1)Nc1ccc2oc(=O)ccc2c1`, the growth with SR leukemia was 3.42% (active); with RPMI-8226 leukemia it was 1.84% (active); with OVCAR-8 ovarian, 12.5%; in the test with OVCAR-5 ovarian it was 36.4%; in the test with OVCAR-4 ovarian, 19.5%; in the test on SK-OV-3 ovarian, 25.7%. In addition, the growth was 26.4% in the test with IGROV1 ovarian; 39.4% in the test with HS 578T breast; 10.9% in the test with NCI/ADR-RES ovarian; 3.54% (active) in the test with T-47D breast; 29% in the test on BT-549 breast; 13.9% with MDA-MB-435 melanoma. In addition, the growth is 17.3% in the test on SW-620 colon; 5.48% (active) in the test on MCF7 breast; 1.36% (active) in the test on HCT-116 colon; 27.3% in the test with HCC-2998 colon; 11.5% in the test with KM12 colon.
